# According to PubChem BioAssay (Tox21):
# Several values for one entry are separate records, joined by “and”; a condition that tells them apart may be missing. Equal values may be shown once. Results filed as inconclusive are left out. A call without a number means that no potency is given here. Some compounds were tested as several samples or in several runs, with calls that do not always agree. Activity calls are given as the source filed them. Calls follow the shape of the dose curve; as a rule, active = well fitted cell-killing curve with a large enough effect in the repeat runs; inconclusive = weak or mixed curves, or effect the other way; inactive = flat fitted curve, though single readings scatter.
# Assay: qHTS assay to identify small molecule agonists of the TGF-beta/Smad signaling pathway - cell viability counter screen (AID 1346829); also: nearly all actives have a fitted effect of over 45% in size; as to activity change, negative = cytotoxicity: top concentration of the series differs between compounds
# Settings: SBE-bla HEK293T viability, CellTiter-Glo luminescence, 5 h; series mostly up to 76.8 µM
# Text: National Center for Advancing Translational Sciences [NCATS]
# NIH Chemical Genomics Center [NCGC]
# U.S. Environmental Protection Agency [EPA]
# National Institutes of Environmental Health Sciences [NIEHS]
# National Toxicology Program [NTP]
# U.S. Food and Drug Administration [FDA]
# Transforming growth factor beta (TGF-beta) superfamily consists of a large number of structurally related dimeric proteins that act as hormones or local mediators in regulating a wide range of biological functions. This superfamily includes TGF-betas themselves, the bone morphogenetic proteins (BMPs) and the activins. These ligands induce oligomerization of serine/threonine receptor kinases and phosphorylate the cytoplasmic signaling molecules of Smad protein family. CellSensor SBE-bla HEK 293T cell line (Life Technologies, Carlsbad, CA), responsive to TGF-beta was used to screen Tox21 10K compound library for identification of agonists/antagonists of the Smad signaling pathway. This cell line contains a beta-lactamase reporter gene under control of the Smad binding element (SBE) stably integrated into HEK 293T cells. Also cytotoxicity of the compounds was tested in parallel by measuring the cell viability using CellTiter-Glo assay system in the same wells.
# Tox21 Assay Protocol Summary:
# SBE-bla HEK 293T cells were dispensed at 4,000/well in 6 uL of assay medium into black wall/clear-bottom 1536-well plates using a Multidrop Combi (ThermoFisher Scientific, Waltham, MA) dispenser. After the assay plates were incubated at 37 C and 5% CO2 for an overnight, 23 nL of compounds dissolved in DMSO, positive controls or DMSO only was transferred to the assay plate by a Pintool station (Kalypsys, San Diego, CA). The assay plates were incubated at 37 C and 5% CO2 for 5 hr. One uL of LiveBLAzer B/G FRET substrate (Life Technologies) was added using a Flying Reagent Dispenser (FRD, Aurora Discovery, San Diego, CA) and the plates were incubated at room temperature for 2 hr. Fluorescence intensity (405 nm excitation, 460 nm and 530 nm emissions) was measured using an Envision plate reader (PerkinElmer, Shelton, CT). For cytotoxicity read, 4 uL of CellTiter-Glo reagent (Promega Corporation, Madison, WI) was added to each well of the assay plates using FRD. After 30min incubation at room temperature, the luminescence intensity was measured using ViewLux plate reader (PerkinElmer).
# Potency is read from the fitted curve at half-maximal effect.
Structure (SMILES),Potency,"activity change, negative = cytotoxicity"
CC(=O)[O-].CC(=O)[O-].CC(=O)[O-].[Cr+3],inactive,–
CN1C(=O)[C@@H](NC(=O)c2cc3ccccc3[nH]2)N=C(c2ccccc2)c2ccccc21,inactive,–
C=Cc1cccc(CCl)c1,inactive,–
CC(O)C(=O)[O][Hg][c]1ccccc1 (stereo not given),17.4 µM (active),–
CCO/N=C(\CC)C1=C(O)CC(c2c(C)cc(C)cc2C)CC1=O (stereo not given),inactive,–
Clc1c(Cl)c(Cl)c(Cl)c(Cl)c1Cl,–,6.4% [at 6.97 µM] (inactive)
Brc1ccc(Oc2ccc(Br)cc2Br)c(Br)c1,inactive,–
CNN,inactive,–
COc1ccc2[nH]cc(CCN(C(C)C)C(C)C)c2c1,inactive,–
O=C1C(Cl)=C(Cl)C(=O)C(Cl)=C1Cl,inactive,–
c1cc[n+]2c(c1)-c1cccc[n+]1CC2,inactive,–
O=[N+]([O-])c1cccc2cccc([N+](=O)[O-])c12,inactive,–
ClC1=C(Cl)[C@]2(Cl)[C@H]3[C@H]([C@@H]4C=C[C@H]3C4)[C@@]1(Cl)C2(Cl)Cl,inactive and 49 µM (active),–
O=S(=O)(NS(=O)(=O)C(F)(F)F)C(F)(F)F,inactive,–
CCN(CC)C(=O)N[C@@H]1C=C2c3cccc4[nH]cc(c34)C[C@@H]2N(C)C1,inactive,–
CC[C@H](C)[C@H]1O[C@]2(C=C[C@@H]1C)C[C@@H]1C[C@@H](C/C=C(\C)[C@@H](O[C@H]3C[C@H](OC)[C@@H](O[C@H]4C[C@H](OC)[C@@H](NC)[C@H](C)O4)[C@H](C)O3)[C@@H](C)/C=C/C=C3\CO[C@@H]4[C@H](O)C(C)=C[C@@H](C(=O)O1)[C@]34O)O2,15.5 µM (active),–
CC(C)(C)c1ccc(OP(=O)(Oc2ccccc2)Oc2ccccc2)cc1,inactive,–
ClCBr,inactive,–
[Cl-].[Cl-].[Sn+2],inactive,–
O=C(CCCCl)c1ccc(F)cc1,inactive,–

Structure (SMILES),Potency,"activity change, negative = cytotoxicity"
CCCCn1cc[n+](C)c1.[Cl][Fe-]([Cl])([Cl])[Cl],inactive,–
CN/C(=N\[N+](=O)[O-])NCc1cnc(Cl)s1,inactive,–
CCCCC(CC)COC(=O)c1ccccc1C(=O)OCC(CC)CCCC (stereo not given),inactive,–
COc1c2c(cc3c1OCO3)CCN(C)C2,inactive,–
O=S1(=O)OCC2C(CO1)C1(Cl)C(Cl)=C(Cl)C2(Cl)C1(Cl)Cl (stereo not given),inactive,–
C=C(C)C(=O)[O][Sn]([CH2]CCC)([CH2]CCC)[CH2]CCC,1.1 µM (active),–
Clc1ccc(C2(Cn3cncn3)OCCO2)c(Cl)c1,inactive,–
COC(=O)c1ccccc1S(=O)(=O)NC(=O)Nc1nc(C)nc(OC)n1,inactive,–
S=C=Nc1ccccc1,inactive,–
C[C@]12C/C(=C/O)C(=O)C[C@@H]1CC[C@@H]1[C@@H]2CC[C@@]2(C)[C@H]1CC[C@]2(C)O,inactive,–
COP(=O)(OC)Oc1ccc([N+](=O)[O-])cc1,inactive,–
CC(C)c1c(CN(C)C(C)Cc2ccccc2)n(C)n(-c2ccccc2)c1=O (stereo not given),inactive,–
C=CC(=O)[O][Sn]([CH2]CCC)([CH2]CCC)[CH2]CCC,1.95 µM (active),–
O=C(O)CCCCCCNC1c2ccccc2CCc2ccccc21,inactive,–
CCN(CC)C(=S)S,inactive,–
O=[N+]([O-])c1ccc(Cl)c(Cl)c1Cl,inactive,–
CNC(=O)CSP(=O)(OC)OC,inactive,–
CN1C2CCC(C)(C)C1CC(OC(=O)C(O)(c1cccs1)c1cccs1)C2 (stereo not given),inactive,–
CCCCCCCCCCCCCCn1cc[n+](C)c1,49.1 µM (active) and 38.5 µM (active) and inactive,–
COP(=O)(OC)O/C(=C\Cl)c1cc(Cl)c(Cl)cc1Cl,inactive,–
